Source: PubChem BioAssay (NCATS)
Where “and” joins values, the source holds several entries; their conditions need not be identical. Identical values can stand only once. Inconclusive results are not listed. A call without a number means that no potency is given here. More than one record can exist for a structure, and the calls need not agree. Calls of active or inactive are those of the source. Unless noted, the call rests on the fitted dose curve.

What was measured:
[1] = target: Estrogen receptor (Homo sapiens) (UniProt P03372); assay: qHTS assay for small molecule agonists of estrogen receptor alpha signaling (AID 588514); further: nearly all actives have a fitted effect of over 70% in size
In short: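 Efficacy is expressed against 20 nM 17-beta-estradiol (100%) and DMSO basal (0%); EC50 from Hill equation. Assay: beta-lactamase reporter in ER-alpha-UAS-bla HEK 293 cells, 18 h compound incubation, CCF4 detection.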

[2] = target: Bile acid receptor (Homo sapiens) (UniProt Q96RI1); assay: qHTS assay for small molecule antagonists of farnesoid X receptor signaling (AID 588526)
In short: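 Concentration-response titrations were fitted to the Hill equation for half-maximal inhibition and maximal response, with data normalised to 50 uM chenodeoxycholic acid and DMSO control wells. Cells: FXR-UAS-bla HEK293T, dialyzed FBS.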

[3] = target: Glucocorticoid receptor (Homo sapiens) (UniProt P04150); assay: qHTS assay for small molecule antagonists of glucocorticoid receptor signaling (AID 588533; active means well fitted inhibition curve with a large enough effect in the signal ratio, with a control signal flat, not every such curve was filed as active; the % refers to the signal ratio;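 further: cells stimulated with 2 nM dexamethasone as agonist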)
In short: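 Antagonist-mode qHTS: compound titrations added to GRE-bla HeLa cells, then dexamethasone 2 nM final; 18 h, 37 C. CCF4 FRET fluorescence normalized to dexamethasone and DMSO; IC50 from Hill fit.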

[4] = target: Peroxisome proliferator-activated receptor delta (Homo sapiens) (UniProt Q03181); assay: qHTS assay for small molecule agonists of peroxisome proliferator-activated receptor delta signaling (AID 588534)
In short: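 Agonist-mode qHTS; reporter cells, 5 hrs 37 C pre-incubation; compound titration, 18 hrs 37 C; CCF4 dye, 2 hrs RT; fluorescence read. EC50/efficacy via Hill fit.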

[5] = qHTS assay for small molecule antagonists of peroxisome proliferator-activated receptor delta signaling (AID 588535; active means well fitted inhibition curve with a large enough effect in the signal ratio, with a control signal flat, not every such curve was filed as active; the % refers to the signal ratio;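 on max response: cells co-treated with a PPAR-delta agonist as stimulator during compound exposure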); settings: HEK293T PPARd-UAS-bla, beta-lactamase FRET ratio, 18 h; 460 nm channel
In short: (§1)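 Inhibition of PPAR-delta response element-driven beta-lactamase expression is measured in HEK293T cells exposed to a compound titration series for 18 hrs at 37 C. Half-maximal inhibition comes from Hill equation fitting.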

[6] = target: Peroxisome proliferator-activated receptor delta (Homo sapiens) (UniProt Q03181); assay: as above
In short: as §1

[7] = target: Peroxisome proliferator-activated receptor gamma (Homo sapiens) (UniProt P37231); assay: qHTS assay for small molecule agonists of peroxisome proliferator-activated receptor gamma signaling (AID 588536; active means well fitted curve in the direction sought with a large enough effect in the signal ratio, with a control signal flat, not every such curve was filed as active; the % refers to the signal ratio)
In short: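 Using GeneBLAzer HEK293 cells, response was quantified by CCF4 fluorescence and normalized between basal DMSO (0%) and rosiglitazone 2 uM (100%); curves yielded half-maximal stimulation concentration and efficacy.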

[8] = target: Peroxisome proliferator-activated receptor gamma (Homo sapiens) (UniProt P37231); assay: qHTS assay for small molecule antagonists of peroxisome proliferator-activated receptor gamma signaling (AID 588537; active means well fitted inhibition curve with a large enough effect in the signal ratio, with a control signal flat, not every such curve was filed as active; the % refers to the signal ratio; further: potency means the concentration at half of the fitted maximal effect)
In short: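 Compounds are tested as concentration series for inhibition of rosiglitazone-driven (50 nM) reporter expression in GeneBLAzer PPAR-gamma-UAS-bla HEK293 cells. After 16 h at 37 C, CCF4 substrate is added for 2 h at room temperature and blue/green fluorescence is measured.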

[9] = target: Vitamin D3 receptor (Homo sapiens) (UniProt P11473); assay: qHTS assay for small molecule antagonists of vitamin D receptor signaling (AID 588541);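 further: receptor activated by calcitriol during compound treatment; series mostly up to about 77 µM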
In short: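 VDR-UAS-bla HEK293T cells (2000/well, 2% charcoal-stripped FBS) were treated with titrated compounds plus 1-alpha,25-dihydroxyvitamin D3 (50 nM or 3 nM final) for 16 h at 37 C. CCF4 beta-lactamase fluorescence was read; Hill fits gave IC50.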

[10] = target: Vitamin D3 receptor (Homo sapiens) (UniProt P11473); assay: qHTS assay for small molecule agonists of vitamin D receptor signaling (AID 588543)
In short: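 GeneBLAzer VDR-UAS-bla HEK293T cells in 2% charcoal-stripped FBS medium were dosed with compound titrations for 16 h at 37 °C; CCF4 β-lactamase readout (405 nm ex, 460/530 nm em). EC50 and efficacy from Hill fits, normalized to 50 nM calcitriol (100%) and DMSO (0%).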

[11] = qHTS assay for small molecule agonists of retinoid X receptor alpha signaling (AID 588544); settings: HEK293T RXRa-UAS-bla, beta-lactamase reporter, 18 h; 530 nm emission
[12] = target: Retinoic acid receptor RXR-alpha (Homo sapiens) (UniProt P19793); assay: as above
[13] = qHTS assay for small molecule antagonists of retinoid X receptor alpha signaling (AID 588546; active means well fitted inhibition curve with a large enough effect in the signal ratio, with a control signal flat, not every such curve was filed as active; the % refers to the signal ratio;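 further: cells stimulated with 9-cis-retinoic acid as agonist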); settings: HEK293T RXRa-UAS-bla, beta-lactamase ratio, antagonist mode; measured here: W530 green channel, cytotoxicity proxy
In short: (§2)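 Beta-lactamase reporter inhibition, read as CCF4 fluorescence ratio (ex 405, em 460/530 nm) after 2 h at RT. HEK293T UAS-bla cells, 2500/well, were stimulated with 9-cis-RA at 500 or 100 nM final alongside test compound for 18 h at 37 C.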

[14] = target: Retinoic acid receptor RXR-alpha (Homo sapiens) (UniProt P19793); assay: as above; settings: HEK293T RXRa-UAS-bla, beta-lactamase ratio, antagonist mode
In short: as §2

[15] = target: Thyroid hormone receptor beta (Homo sapiens) (UniProt P10828); assay: qHTS assay for small molecule antagonists of thyroid hormone receptor beta signaling (AID 588547; active means well fitted inhibition curve with a large enough effect in the signal ratio, with a control signal flat, not every such curve was filed as active; the % refers to the signal ratio;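 further: cells stimulated with 0.4 nM T3 agonist during compound exposure; series mostly up to about 77 µM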); settings: TR-UAS-bla HEK293, beta-lactamase ratio, antagonist mode, 18 h
In short: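 TR-UAS-bla GripTite HEK293 cells in 2% charcoal/dextran FBS medium were preincubated 4 h at 37 C, given compound (0.59 nM to 92 uM) plus 0.4 nM T3 (final) for 18 h, then CCF4 for 2 h at RT; Hill fit gave IC50.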

[16] = target: Voltage-gated inwardly rectifying potassium channel KCNH2 (Homo sapiens) (UniProt Q12809); assay: qHTS Assay for Small Molecule Inhibitors of the Human hERG Channel Activity (AID 588834; active means well fitted inhibition curve with a large enough effect;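 further: top concentration of the series differs between compounds; lower thallium flux fluorescence means stronger hERG block; nearly all actives have a fitted effect of over 50% in size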)
In short: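 In hERG-transduced U2OS cells, dye-loaded for 1 hr at room temperature in dark, test compounds incubated 10 min at 37 °C before thallium stimulation. AC50 values derived by Hill modelling of concentration-response.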

[17] = target: Luciferin 4-monooxygenase (Photinus pyralis) (UniProt P08659); assay: Biochemical firefly luciferase enzyme assay for NPC (AID 624030; active means well fitted inhibition curve with a large enough effect; further: nearly all actives have a fitted effect of over 70% in size; further: potency means the concentration at half of the fitted maximal effect)
In short: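 Counter-screen for direct inhibition of the luciferase enzyme by approved-drug library compounds, run at 10 nM enzyme in 50 mM Tris acetate (final). Luminescence was read within 5 min of enzyme-buffer addition and normalized to PTC124 versus DMSO (0%).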

[18] = target: Androgen receptor (Homo sapiens) (UniProt P10275); assay: qHTS assay for small molecule agonists of androgen receptor signaling (AID 588515; active means well fitted curve in the direction sought with a large enough effect in the signal ratio, with a control signal flat; the % refers to the signal ratio); settings: AR-UAS-bla HEK293, beta-lactamase ratio, agonist 16 h; stronger effect = higher value
In short: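 Stimulation of an AR-responsive β-lactamase reporter in GripTite HEK293 cells was measured after 16 h compound exposure at 37 °C, via CCF4 fluorescence after 2 h RT. EC50 from Hill fits, normalized to R1881 at 30 nM.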

[19] = target: Glucocorticoid receptor (Homo sapiens) (UniProt P04150); assay: qHTS assay for small molecule agonists of glucocorticoid receptor signaling (AID 588532; active means well fitted curve in the direction sought with a large enough effect in the signal ratio, with a control signal flat; the % refers to the signal ratio); settings: HeLa MMTV-bla, beta-lactamase ratio, agonist, 18 h; stronger effect = higher value; percent of dexamethasone control, DMSO zero
In short: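 MMTV-bla HeLa, beta-lactamase reporter; medium with 1% charcoal/dextran-stripped FBS; cpds up to 92 uM, 18 h, 37 C; CCF4 readout 460/530 nm; Hill fit → EC50, efficacy vs 0.1 uM dexamethasone = 100%.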

[20] = target: Androgen receptor (Homo sapiens) (UniProt P10275); assay: qHTS assay for small molecule antagonists of androgen receptor signaling (AID 588516; active means well fitted curve in the direction sought with a large enough effect in the signal ratio, with a control signal flat, not every such curve was filed as active; the % refers to the signal ratio)
In short: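 AR-UAS-bla-GripTite HEK 293 cells (2000/well, 5 h at 37 C) received compound titrations, then R1881 at 10 nM final; after 16 h at 37 C, CCF4 dye 2 h RT, beta-lactamase fluorescence read; IC50 from Hill fits.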

Peroxisome proliferator-activated receptor delta (Homo sapiens), sequence (Q03181 whole entry, looked up): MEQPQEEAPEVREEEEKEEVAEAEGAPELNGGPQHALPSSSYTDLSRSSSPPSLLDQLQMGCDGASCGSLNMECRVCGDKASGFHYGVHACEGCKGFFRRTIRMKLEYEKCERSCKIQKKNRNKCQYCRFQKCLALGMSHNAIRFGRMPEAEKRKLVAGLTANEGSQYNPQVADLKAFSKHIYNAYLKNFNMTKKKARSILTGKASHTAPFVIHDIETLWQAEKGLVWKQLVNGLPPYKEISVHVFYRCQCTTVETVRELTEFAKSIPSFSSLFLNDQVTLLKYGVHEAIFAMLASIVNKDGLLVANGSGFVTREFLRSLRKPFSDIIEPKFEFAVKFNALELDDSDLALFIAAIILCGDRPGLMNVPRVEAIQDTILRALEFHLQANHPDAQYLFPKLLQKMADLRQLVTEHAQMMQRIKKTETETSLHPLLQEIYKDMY
Retinoic acid receptor RXR-alpha (Homo sapiens), sequence (P19793 whole entry, looked up): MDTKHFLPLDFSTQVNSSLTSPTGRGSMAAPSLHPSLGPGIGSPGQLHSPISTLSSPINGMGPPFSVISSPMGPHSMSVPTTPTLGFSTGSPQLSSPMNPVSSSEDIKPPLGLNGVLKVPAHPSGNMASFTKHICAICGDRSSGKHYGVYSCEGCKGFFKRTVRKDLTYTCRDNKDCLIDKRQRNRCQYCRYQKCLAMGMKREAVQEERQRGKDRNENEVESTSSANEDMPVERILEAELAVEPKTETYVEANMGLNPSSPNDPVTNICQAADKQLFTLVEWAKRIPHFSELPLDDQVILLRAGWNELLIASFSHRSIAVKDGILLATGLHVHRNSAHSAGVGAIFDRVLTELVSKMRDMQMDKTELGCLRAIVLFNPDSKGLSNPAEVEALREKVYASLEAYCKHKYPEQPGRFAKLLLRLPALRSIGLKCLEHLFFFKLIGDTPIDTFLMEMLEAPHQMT
Vitamin D3 receptor (Homo sapiens), sequence (P11473 whole entry, looked up): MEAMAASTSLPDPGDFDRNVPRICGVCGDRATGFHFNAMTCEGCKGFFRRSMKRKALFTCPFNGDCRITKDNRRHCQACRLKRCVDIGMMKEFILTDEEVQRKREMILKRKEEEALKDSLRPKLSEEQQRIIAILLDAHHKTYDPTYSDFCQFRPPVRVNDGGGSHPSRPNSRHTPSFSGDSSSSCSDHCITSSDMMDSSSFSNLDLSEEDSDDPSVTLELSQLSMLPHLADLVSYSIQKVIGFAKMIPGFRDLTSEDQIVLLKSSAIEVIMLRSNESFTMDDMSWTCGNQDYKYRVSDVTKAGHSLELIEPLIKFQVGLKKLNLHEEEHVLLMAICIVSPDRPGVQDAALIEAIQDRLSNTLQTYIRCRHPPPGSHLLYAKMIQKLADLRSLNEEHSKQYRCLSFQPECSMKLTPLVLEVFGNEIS
Luciferin 4-monooxygenase (Photinus pyralis), sequence (P08659 whole entry, looked up): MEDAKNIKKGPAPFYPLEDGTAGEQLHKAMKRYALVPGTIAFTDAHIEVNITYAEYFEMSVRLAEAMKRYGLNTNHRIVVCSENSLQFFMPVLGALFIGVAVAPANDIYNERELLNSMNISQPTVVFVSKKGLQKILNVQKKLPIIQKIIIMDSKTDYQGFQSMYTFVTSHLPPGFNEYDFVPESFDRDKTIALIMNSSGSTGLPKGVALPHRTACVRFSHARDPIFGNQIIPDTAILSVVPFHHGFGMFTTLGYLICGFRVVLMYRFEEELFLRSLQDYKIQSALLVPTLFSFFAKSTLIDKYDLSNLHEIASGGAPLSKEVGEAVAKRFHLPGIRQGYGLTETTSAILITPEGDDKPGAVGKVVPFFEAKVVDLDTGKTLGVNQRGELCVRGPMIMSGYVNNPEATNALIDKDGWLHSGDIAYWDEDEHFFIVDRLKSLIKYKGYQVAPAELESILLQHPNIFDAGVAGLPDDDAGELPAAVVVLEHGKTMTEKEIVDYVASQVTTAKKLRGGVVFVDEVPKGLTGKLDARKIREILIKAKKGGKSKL
Thyroid hormone receptor beta (Homo sapiens), sequence (P10828 whole entry, looked up): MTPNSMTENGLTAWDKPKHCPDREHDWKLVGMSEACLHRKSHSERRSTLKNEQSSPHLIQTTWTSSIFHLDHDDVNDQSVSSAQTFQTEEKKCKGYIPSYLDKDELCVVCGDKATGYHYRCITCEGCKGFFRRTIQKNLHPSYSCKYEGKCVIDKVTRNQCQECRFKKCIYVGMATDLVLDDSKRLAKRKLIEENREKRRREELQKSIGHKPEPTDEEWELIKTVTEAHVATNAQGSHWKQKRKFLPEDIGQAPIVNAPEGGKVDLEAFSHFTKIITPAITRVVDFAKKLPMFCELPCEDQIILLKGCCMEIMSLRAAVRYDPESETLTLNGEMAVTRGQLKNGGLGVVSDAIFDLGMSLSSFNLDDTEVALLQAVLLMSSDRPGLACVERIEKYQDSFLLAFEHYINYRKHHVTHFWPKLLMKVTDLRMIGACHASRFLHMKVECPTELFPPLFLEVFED
Peroxisome proliferator-activated receptor gamma (Homo sapiens), sequence (P37231 whole entry, looked up): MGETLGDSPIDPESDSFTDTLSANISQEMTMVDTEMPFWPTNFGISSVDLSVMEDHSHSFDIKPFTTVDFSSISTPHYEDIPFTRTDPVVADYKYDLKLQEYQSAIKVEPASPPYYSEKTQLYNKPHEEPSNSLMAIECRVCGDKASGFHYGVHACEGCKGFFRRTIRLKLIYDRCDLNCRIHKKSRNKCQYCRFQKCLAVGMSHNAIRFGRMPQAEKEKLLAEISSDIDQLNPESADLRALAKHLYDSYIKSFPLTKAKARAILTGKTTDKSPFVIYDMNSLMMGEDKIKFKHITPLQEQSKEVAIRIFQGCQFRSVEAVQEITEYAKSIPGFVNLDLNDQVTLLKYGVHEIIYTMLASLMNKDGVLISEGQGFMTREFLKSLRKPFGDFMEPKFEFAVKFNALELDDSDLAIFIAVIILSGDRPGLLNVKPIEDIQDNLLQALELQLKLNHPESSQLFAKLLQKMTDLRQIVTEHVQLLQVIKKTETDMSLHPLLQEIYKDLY
Voltage-gated inwardly rectifying potassium channel KCNH2 (Homo sapiens), sequence (Q12809 whole entry, looked up): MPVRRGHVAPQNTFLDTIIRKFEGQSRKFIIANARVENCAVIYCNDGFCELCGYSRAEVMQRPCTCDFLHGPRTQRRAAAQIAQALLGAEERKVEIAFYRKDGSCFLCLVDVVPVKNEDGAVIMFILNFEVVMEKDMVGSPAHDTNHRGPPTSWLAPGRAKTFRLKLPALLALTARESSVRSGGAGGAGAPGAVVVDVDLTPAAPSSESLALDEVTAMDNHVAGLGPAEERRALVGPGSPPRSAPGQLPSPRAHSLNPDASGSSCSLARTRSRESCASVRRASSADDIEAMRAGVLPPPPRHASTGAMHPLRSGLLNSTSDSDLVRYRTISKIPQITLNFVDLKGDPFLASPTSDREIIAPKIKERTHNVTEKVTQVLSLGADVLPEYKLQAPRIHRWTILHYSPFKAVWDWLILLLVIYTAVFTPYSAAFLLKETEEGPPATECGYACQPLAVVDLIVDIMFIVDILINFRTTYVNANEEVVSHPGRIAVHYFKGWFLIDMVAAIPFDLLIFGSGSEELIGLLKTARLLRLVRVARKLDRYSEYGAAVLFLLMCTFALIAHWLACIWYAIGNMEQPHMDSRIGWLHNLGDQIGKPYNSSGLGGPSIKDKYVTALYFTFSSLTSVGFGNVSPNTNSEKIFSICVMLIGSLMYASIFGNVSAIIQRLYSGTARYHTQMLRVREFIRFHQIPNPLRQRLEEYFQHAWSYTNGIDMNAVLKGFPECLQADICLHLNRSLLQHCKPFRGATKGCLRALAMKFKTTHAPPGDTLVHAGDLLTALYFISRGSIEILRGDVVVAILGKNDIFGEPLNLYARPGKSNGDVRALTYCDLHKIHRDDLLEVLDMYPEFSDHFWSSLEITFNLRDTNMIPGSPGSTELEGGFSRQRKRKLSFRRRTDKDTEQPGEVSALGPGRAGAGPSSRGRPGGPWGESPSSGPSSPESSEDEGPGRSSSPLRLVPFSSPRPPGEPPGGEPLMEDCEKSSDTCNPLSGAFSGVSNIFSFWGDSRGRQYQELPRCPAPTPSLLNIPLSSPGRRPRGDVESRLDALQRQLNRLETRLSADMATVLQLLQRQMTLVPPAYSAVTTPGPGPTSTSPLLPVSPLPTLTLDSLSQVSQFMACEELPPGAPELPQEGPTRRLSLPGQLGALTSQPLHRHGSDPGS
Estrogen receptor (Homo sapiens), sequence (P03372 whole entry, looked up): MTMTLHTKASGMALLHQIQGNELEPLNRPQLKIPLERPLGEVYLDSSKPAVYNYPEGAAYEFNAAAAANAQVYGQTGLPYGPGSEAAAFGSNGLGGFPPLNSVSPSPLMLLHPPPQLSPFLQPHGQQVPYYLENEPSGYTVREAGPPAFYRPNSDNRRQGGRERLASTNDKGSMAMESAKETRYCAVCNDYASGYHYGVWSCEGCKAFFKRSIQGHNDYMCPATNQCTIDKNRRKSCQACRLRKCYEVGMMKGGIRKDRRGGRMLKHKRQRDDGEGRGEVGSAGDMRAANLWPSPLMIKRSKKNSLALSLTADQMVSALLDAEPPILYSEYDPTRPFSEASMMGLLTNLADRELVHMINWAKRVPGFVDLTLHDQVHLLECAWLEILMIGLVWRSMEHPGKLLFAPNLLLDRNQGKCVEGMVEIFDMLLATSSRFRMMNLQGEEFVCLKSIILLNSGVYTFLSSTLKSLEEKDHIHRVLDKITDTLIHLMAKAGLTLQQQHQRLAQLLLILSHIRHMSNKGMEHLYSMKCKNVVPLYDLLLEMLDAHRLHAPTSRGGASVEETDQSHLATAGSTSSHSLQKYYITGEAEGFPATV

SMILES	outcome [1]	outcome [2]	Potency [3]	outcome [4]	max response [5]	Potency [6]	outcome [7]	Potency [8]	Potency [9]	outcome [10]	max response [11]	Potency [12]	max response [13]	max response [14]	activity change % (negative = inhibition) [15]	Potency [16]	Potency [17]	activation [18]	activation [19]	Potency [20]
Cc1cc(O)ccc1Cl	inactive	inactive	inactive	inactive	44.7%	inactive	inactive	inactive	inactive	inactive	-6.7%	inactive	3.81%	-4.22% (inactive)	1.27% (inactive)	inactive	inactive	–	–	–
c1ccc2occc2c1	inactive	–	–	–	–	–	–	inactive	–	–	–	–	–	–	-0.0158% (inactive) and 0.269% (inactive)	–	–	–	–	–
CCOP(=O)(NC(C)C)Oc1ccc(SC)c(C)c1 (configuration not stated)	–	inactive	–	inactive	97.8%	inactive	inactive	inactive and 44.7 µM (active)	inactive	inactive	8.26%	inactive	1.81% and -9.53%	–	–	inactive	inactive	2.45% (inactive) and -12.7% (inactive)	3.01% (inactive) and -4.29% (inactive)	–
COCCOCCO	inactive	–	–	inactive	-0.0574%	inactive	inactive	inactive	inactive	inactive	0.722%	inactive	3.81% and -4.43%	-11.3% (inactive) and -22% (inactive)	1.33% (inactive) and -16.2% (inactive)	–	inactive	–	–	–
c1cc2ccc3cccc4ccc(c1)c2c34	inactive	–	inactive	inactive	50.8% and 2.37%	inactive	inactive	inactive	inactive	inactive	-6.58% and -8.62%	inactive	-9.93% and -1.15%	–	8.95% (inactive)	inactive	inactive	11.6% (inactive) and 8.44% (inactive)	1.46% (inactive) and -7.46% (inactive)	inactive
CCOCCOC(C)=O	inactive	–	inactive	inactive	–	–	inactive	inactive	inactive	inactive	-8.15%	inactive	-4.94%	–	9.89% (inactive)	inactive	inactive	–	-2.6% (inactive)	–
CC(C)(c1ccc(O)cc1)c1ccc(O)cc1	–	–	–	inactive	–	–	–	inactive	–	–	0.616% and 8.18%	inactive	–	–	-3.91% (inactive)	inactive	–	-6.96% (inactive)	–	–
COC(C)(C)CCCC(C)C/C=C/C(C)=C/C(=O)OC(C)C (configuration not stated)	–	–	–	–	–	–	inactive	–	–	–	13.2%	inactive	2.28% and 4.86%	–	-7.54% (inactive) and 20% (inactive)	inactive	inactive	-13.7% (inactive) and -1.74% (inactive)	–	inactive
CCCN(CCC)c1c([N+](=O)[O-])cc(S(N)(=O)=O)cc1[N+](=O)[O-]	inactive	inactive	–	inactive	53.5%	inactive	–	–	–	inactive	-0.936%	inactive	-18.5%	–	0.13% (inactive)	–	inactive	–	-3.33% (inactive)	–
O=C(O)COc1nc(Cl)c(Cl)cc1Cl	inactive	inactive	inactive	–	110%	inactive	–	–	inactive	–	–	–	0.628%	–	3.94% (inactive)	–	inactive	–	-16% (inactive)	–
Nc1c(Cl)c(Cl)c(Cl)c(Cl)c1Cl	–	–	–	inactive	13.6%	inactive	inactive	inactive	inactive	inactive	-5.48%	inactive	-3.59%	–	17.1% (inactive)	–	inactive	1.01% (inactive)	–	inactive
C=CC(=O)NCNC(=O)C=C	inactive	–	inactive	inactive	-23.6%	inactive	inactive	inactive	inactive	inactive	1.23% and 0.699%	inactive	-7% and 1.5%	–	-12.9% (inactive) and 1.41% (inactive)	inactive	inactive	20.4% (inactive) and 9.02% (inactive)	4.39% (inactive) and -21.1% (inactive)	inactive
O=C(Nc1ccccc1-c1ccc(Cl)cc1)c1cccnc1Cl	inactive	–	inactive	inactive	–	–	inactive	–	inactive	inactive	–	–	-4.9%	–	–	–	inactive	–	-16.1% (inactive)	–
Nc1ccc([N+](=O)[O-])cc1	–	inactive	–	–	–	–	inactive	–	inactive	inactive	6.91%	inactive	1.67%	–	-27.9% (inactive)	inactive	inactive	7.63% (inactive)	0.519% (inactive)	–
Nc1ccc(N=Nc2ccccc2)cc1	–	inactive	inactive	inactive	4.67%	inactive	inactive	inactive	inactive	inactive	-10.7%	inactive	–	–	-2.63% (inactive)	–	5.26 µM (active)	–	-2.94% (inactive)	–
CC(C)Oc1cccc(NC(=O)c2ccccc2C(F)(F)F)c1	inactive	–	inactive	inactive	–	–	–	–	inactive	inactive	–	–	0.398%	–	-3.3% (inactive)	–	inactive	–	-4.03% (inactive)	–
Nc1ccc(Cl)cc1	inactive	–	inactive	inactive	–	–	–	–	–	–	–	–	-14.8%	–	5.44% (inactive)	inactive	inactive	–	–	–
